The nature of test [1]: qHTS assay to identify small molecule agonists of the androgen receptor (AR) signaling pathway in the presence of an antagonist - cell viability counter screen (AID 1259379). Also: series mostly up to about 92 µM; nearly all actives have a fitted effect of over 25% in size. The method, boiled down: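 MDA-kb2 human breast carcinoma cells (stable MMTV-luciferase, AR/GR responsive) were seeded 3,000 cells/well, pre-incubated 5 hr at 37C without CO2, then given 3.0uM nilutamide and compounds at 15 concentrations for 16 hr. Viability was read by CellTiter-Fluor fluorescence.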

Test [2] is described as follows: qHTS assay to identify small molecule agonists of the estrogen receptor beta (ER-beta) signaling pathway - cell viability counter screen (AID 1259380). Also: nearly all actives have a fitted effect of over 30% in size. The method, boiled down: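 ER-beta-UAS-bla HEK293T cells in medium with 2% charcoal-stripped FBS were preincubated 6 hr at 37C, dosed with compound in DMSO for 16 hr, then after the bla read, CellTiter-Glo was added for 30 min at room temperature; luminescence recorded.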

Test [3] deals with Androgen receptor (Homo sapiens) (UniProt P10275). Description: qHTS assay to identify small molecule agonists of the androgen receptor (AR) signaling pathway in the presence of an antagonist (AID 1259381; calls by dose curve; also: nearly all actives have a fitted effect of over 15% in size). The method, boiled down: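 MDA-kb2 human breast carcinoma cells carrying an MMTV-luciferase reporter (AR- and GR-responsive) were treated with compounds at 15 concentrations plus 3.0uM final nilutamide for 16hr at 37C without CO2; luminescence was read after ONE-Glo addition.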
Sequence of Androgen receptor (Homo sapiens) (P10275 whole entry, looked up): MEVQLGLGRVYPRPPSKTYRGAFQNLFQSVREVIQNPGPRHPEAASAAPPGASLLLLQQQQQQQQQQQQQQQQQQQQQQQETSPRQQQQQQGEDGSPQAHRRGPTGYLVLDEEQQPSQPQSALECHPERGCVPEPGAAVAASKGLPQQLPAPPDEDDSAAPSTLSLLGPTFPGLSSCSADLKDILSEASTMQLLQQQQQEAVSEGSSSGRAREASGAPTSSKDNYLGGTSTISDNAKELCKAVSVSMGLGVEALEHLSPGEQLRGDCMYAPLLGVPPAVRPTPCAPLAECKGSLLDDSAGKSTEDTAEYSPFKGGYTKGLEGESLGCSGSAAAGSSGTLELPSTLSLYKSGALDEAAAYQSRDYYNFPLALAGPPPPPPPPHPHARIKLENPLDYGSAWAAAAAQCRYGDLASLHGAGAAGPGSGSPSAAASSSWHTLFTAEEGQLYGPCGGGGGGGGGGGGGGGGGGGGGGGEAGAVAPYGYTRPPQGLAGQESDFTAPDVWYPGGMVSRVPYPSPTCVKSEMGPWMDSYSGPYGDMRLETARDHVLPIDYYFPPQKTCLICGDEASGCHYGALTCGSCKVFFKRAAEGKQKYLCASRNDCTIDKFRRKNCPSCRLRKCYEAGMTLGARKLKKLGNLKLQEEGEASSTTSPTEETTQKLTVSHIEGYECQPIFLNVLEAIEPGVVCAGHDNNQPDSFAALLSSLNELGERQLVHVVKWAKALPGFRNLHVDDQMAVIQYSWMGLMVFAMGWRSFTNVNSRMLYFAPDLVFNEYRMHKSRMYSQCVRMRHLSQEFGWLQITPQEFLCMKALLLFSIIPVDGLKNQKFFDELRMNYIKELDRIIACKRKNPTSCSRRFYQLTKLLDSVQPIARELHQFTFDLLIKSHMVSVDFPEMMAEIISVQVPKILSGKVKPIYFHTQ
For orientation: qHTS replaces the single test concentration by a dilution series.

Test [4] is described as follows: qHTS assay to identify small molecule antagonists of the estrogen receptor beta (ER-beta) signaling pathway - cell viability counter screen (AID 1259382).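 Also: HEK293T cells carrying ER-beta-UAS-bla reporter stimulated with estradiol; series mostly up to about 92 µM; nearly all actives have a fitted effect of over 55% in size.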 In short, it runs like this:
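ER-beta-UAS-bla HEK293T cells (2,000/well, 2% charcoal-stripped FBS) were pre-incubated 6 hr at 37C, then given compound plus 1nM final 17-beta-estradiol for 16 hr. Viability was read in the same wells by CellTiter-Glo luminescence after 30 min at room temperature.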

Test [5] deals with Estrogen receptor (Homo sapiens) (UniProt P03372). Description: qHTS assay to identify small molecule agonists of the estrogen receptor alpha (ER-alpha) signaling pathway in the presence of an antagonist (AID 1259383; calls by dose curve; also: top concentration of the series differs between compounds; nearly all actives have a fitted effect of over 15% in size). The method, boiled down:
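VM7Luc4E2 cells (endogenous full-length ER-alpha, 4×ERE-luciferase) were precultured 5 days in phenol red-free medium with 10% charcoal-stripped FBS, given 10.0nM ICI-182,780 (final), then treated with compounds at 15 concentrations for 22hr at 37C; luminescence read with ONE-Glo.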

Test [6] in a line: qHTS assay to identify small molecule agonists or antagonists of the thyroid stimulating hormone receptor (TSHR) signaling pathway - wild type cell line counter screen (AID 1259384; calls by dose curve). In short, it runs like this:
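Wild-type HEK293 cells were plated 18 h at 37 C/5% CO2, pin-dosed with compound plus Ro20-1724 medium, held 30 min at room temperature, then given cAMP-d2 and anti-cAMP-cryptate; fluorescence was read after 1 h. Fifteen concentrations, triplicate.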

The target of test [7] is Thyrotropin receptor (Homo sapiens) (UniProt P16473). Description: qHTS assay to identify small molecule antagonists of the thyroid stimulating hormone receptor (TSHR) signaling pathway (AID 1259385; calls by dose curve; also: nearly all actives have a fitted effect of over 20% in size). In short, it runs like this:
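TSHR-HEK293 cells were plated and held 18 h at 37C/5% CO2, then given compound plus Ro20-1724 and stimulated with TSH at 1.5 ng/mL final. After 30 min at room temperature, cAMP was detected with cAMP-d2/anti-cAMP-cryptate (1 h) by fluorescence.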

A short description of test [8]: qHTS assay to identify small molecule agonists of the estrogen receptor alpha (ER-alpha) signaling pathway in the presence of an antagonist - cell viability counter screen (AID 1259386).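 Also: series mostly up to about 92 µM; cells exposed to compounds for 22 h at 37 °C before the viability read; nearly all actives have a fitted effect of over 30% in size.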 The method, boiled down:
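VM7Luc4E2 cells (endogenous full-length ER-alpha, 4×ERE-luciferase) were held 5 days in phenol red-free medium with 10% charcoal-stripped FBS, plated, then given 10.0nM ICI-182,780 and compounds at 15 concentrations for 22hr at 37C; viability read by CellTiter-Fluor fluorescence.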

The target in test [9] is Progesterone receptor (Homo sapiens) (UniProt P06401). Kind of test: qHTS assay to identify small molecule agonists of the progesterone receptor (PR) signaling pathway (AID 1346784; calls by dose curve; also: nearly all actives have a fitted effect of over 30% in size). In short, it runs like this:
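PR-UAS-bla HEK 293T cells carrying a UAS-driven beta-lactamase reporter were seeded in medium with 2% charcoal-stripped FBS, preincubated 6 hr at 37C, then exposed to compounds in DMSO for 16 hr; agonism was read by LiveBLAzer B/G FRET fluorescence.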

Test [10] is described as follows: qHTS assay to identify small molecule antagonists of the progesterone receptor (PR) signaling pathway - cell viability counter screen (AID 1346798). Also: series mostly up to about 92 µM; nearly all actives have a fitted effect of over 50% in size. The method, boiled down: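 PR-UAS-bla HEK293T cells in medium with 2% charcoal-stripped FBS were treated with compounds plus R5020 for 16 hr at 37C. Cell viability was then read by CellTiter-Glo luminescence after 30 min at room temperature in the same wells.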

The nature of test [11]: qHTS assay to identify small molecule agonists of the progesterone receptor (PR) signaling pathway - cell viability counter screen (AID 1346799; calls by dose curve; also: nearly all actives have a fitted effect of over 45% in size). The method, boiled down:
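PR-UAS-bla HEK293T cells, 3,000 per well in medium with 2% charcoal-stripped FBS, were preincubated 6 hr at 37C, then exposed to compounds for 16 hr; viability was read as CellTiter-Glo luminescence after 30 min at room temperature.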

Test [12] in a line: qHTS assay to identify small molecule antagonists of the TGF-beta/Smad signaling pathway - cell viability counter screen (AID 1346824). Also: nearly all actives have a fitted effect of over 50% in size. In short, it runs like this: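 SBE-bla HEK 293T cells were plated overnight at 37 C, then given compounds in DMSO plus TGF-beta1 (added as 0.25 ng/mL solution) for 5 hr. After the bla read, CellTiter-Glo was added to the same wells and luminescence read after 30 min at room temperature.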

The nature of test [13]: qHTS assay to identify small molecule agonists of the TGF-beta/Smad signaling pathway - cell viability counter screen (AID 1346829). Also: top concentration of the series differs between compounds; nearly all actives have a fitted effect of over 45% in size. The method, boiled down:
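Tox21 qHTS format: SBE-bla HEK 293T cells treated with DMSO-dissolved compounds for 5 hr; CellTiter-Glo luminescence after 30 min at room temperature.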

Test [14] can be described thus: qHTS assay to identify small molecule agonists of the TGF-beta/Smad signaling pathway (AID 1346859; active = well fitted activation curve with a large enough effect in the signal ratio in the repeat runs, not every such curve was filed as active; the % refers to the signal ratio; also: series mostly up to about 77 µM). The method, boiled down:
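HEK 293T cells stably carrying a beta-lactamase reporter driven by the Smad binding element were seeded overnight, exposed to DMSO-dissolved compounds for 5 hr at 37 C, 5% CO2, then loaded with FRET substrate for 2 hr at room temperature.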

Test [15] in a line: Human pregnane X receptor (PXR) small molecule agonists, qHTS cell viability counter screen (AID 1346977). Also: nearly all actives have a fitted effect of over 50% in size. The method, boiled down:
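PXR-Luc HepG2 cells in medium with 5% charcoal-stripped FBS were pre-incubated 5hr, then exposed to compounds for 24hr at 37C. Viability was read in the same wells by CellTiter-Fluor fluorescence, reagent added after 23hr with a 1hr incubation.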

Test [16] in a line: Caspase-3/7 induction in HepG2 cells by small molecules, qHTS assay (AID 1346978). Also: nearly all actives have a fitted effect of over 15% in size. In short, it runs like this: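 Wild-type HepG2 cells (2,000/well) were settled 5 h at 37 C, 5% CO2, then exposed to compounds in DMSO for 17 h. Caspase-3/7 activity was read by luminescence 30 min after adding Caspase-Glo 3/7 reagent at room temperature.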
The nature of test [17]: Caspase-3/7 induction in CHO-K1 cells by small molecules, qHTS cell viability counter screen (AID 1346979). Also: nearly all actives have a fitted effect of over 35% in size. Also: potency is read from the fitted curve at half-maximal effect. The method, boiled down: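 Wild-type CHO-K1 cells were seeded at 1,500 per well, rested 5hr at 37 C, then exposed to compounds in DMSO. After 16hr, CellTiter-Fluor reagent was added and fluorescence read 1hr later as the viability measure.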
Test [18] concerns the target Progesterone receptor (Homo sapiens) (UniProt P06401). Kind of test: qHTS assay to identify small molecule antagonists of the progesterone receptor (PR) signaling pathway (AID 1346795; active = well fitted inhibition curve with a large enough effect in the signal ratio in the repeat runs, not every such curve was filed as active; the % refers to the signal ratio). In short, it runs like this: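 PR-UAS-bla HEK293T cells carrying a UAS-driven beta-lactamase reporter were plated in medium with 2% charcoal-stripped FBS and rested 6 hr at 37C. Compounds were added with 1 nM R5020 (final) for 16 hr, then FRET substrate loaded 2 hr at room temperature.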

Test [19] has as its target Thyrotropin-releasing hormone receptor (Homo sapiens) (UniProt P34981). Description: qHTS assay to identify small molecule antagonists of the thyrotropin-releasing hormone receptor (TRHR) signaling pathway (AID 1346877; active = well fitted inhibition curve with a large enough effect in the repeat runs, not every such curve was filed as active; also: series mostly up to about 51 µM). The method, boiled down: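 TRHR-expressing HEK293 cells were seeded, cultured 18 h at 37 °C, then loaded with calcium dye for 2 h. Compounds were pre-incubated 5 min at room temperature before 1 nM TRH (final) was added, and kinetic fluorescence was recorded for 3 min.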

Test [20] shares this target. Description: qHTS assay to identify small molecule agonists of the thyrotropin-releasing hormone receptor (TRHR) signaling pathway (AID 1346891; calls by dose curve; also: series mostly up to about 58 µM). In short, it runs like this: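 TRHR-expressing HEK293 cells were plated 18 h at 37 °C/5% CO2, loaded with calcium dye 2 h at 37 °C, then given compound in DMSO; fluorescence was read kinetically for 3 min at 1 s intervals.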

SMILES strings stand for the structures. Values without a mark were called inactive. Records with an inconclusive call do not appear. Activity calls are given as the source filed them. Unless noted, calls follow the shape of the dose curve; as a rule, active = well fitted curve in the direction sought with a large enough effect in the repeat runs; inconclusive = weak or mixed curves; inactive = no such curve, though single readings can be large; an effect the other way counts as inactive or inconclusive.

Sequence of Thyrotropin receptor (Homo sapiens) (P16473 whole entry, looked up): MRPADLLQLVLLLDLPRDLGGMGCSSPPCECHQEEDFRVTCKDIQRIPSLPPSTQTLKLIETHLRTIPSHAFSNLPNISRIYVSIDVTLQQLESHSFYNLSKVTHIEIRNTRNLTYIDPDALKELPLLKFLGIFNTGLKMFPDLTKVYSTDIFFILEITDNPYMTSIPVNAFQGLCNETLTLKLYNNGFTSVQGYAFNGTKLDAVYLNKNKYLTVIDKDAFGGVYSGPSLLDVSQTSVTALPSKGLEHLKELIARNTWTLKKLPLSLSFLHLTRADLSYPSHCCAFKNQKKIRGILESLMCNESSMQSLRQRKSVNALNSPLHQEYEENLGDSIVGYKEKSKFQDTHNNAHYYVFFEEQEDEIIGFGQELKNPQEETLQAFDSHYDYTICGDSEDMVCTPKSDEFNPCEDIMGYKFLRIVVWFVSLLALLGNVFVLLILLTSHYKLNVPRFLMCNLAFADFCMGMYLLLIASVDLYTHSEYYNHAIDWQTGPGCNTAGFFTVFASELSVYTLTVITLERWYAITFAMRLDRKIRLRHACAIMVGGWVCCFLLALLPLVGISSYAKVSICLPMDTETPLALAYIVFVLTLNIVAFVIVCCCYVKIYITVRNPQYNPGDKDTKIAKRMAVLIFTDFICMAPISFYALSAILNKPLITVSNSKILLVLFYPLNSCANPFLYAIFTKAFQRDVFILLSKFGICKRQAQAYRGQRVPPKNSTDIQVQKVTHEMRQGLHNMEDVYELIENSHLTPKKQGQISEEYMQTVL
Sequence of Estrogen receptor (Homo sapiens) (P03372 whole entry, looked up): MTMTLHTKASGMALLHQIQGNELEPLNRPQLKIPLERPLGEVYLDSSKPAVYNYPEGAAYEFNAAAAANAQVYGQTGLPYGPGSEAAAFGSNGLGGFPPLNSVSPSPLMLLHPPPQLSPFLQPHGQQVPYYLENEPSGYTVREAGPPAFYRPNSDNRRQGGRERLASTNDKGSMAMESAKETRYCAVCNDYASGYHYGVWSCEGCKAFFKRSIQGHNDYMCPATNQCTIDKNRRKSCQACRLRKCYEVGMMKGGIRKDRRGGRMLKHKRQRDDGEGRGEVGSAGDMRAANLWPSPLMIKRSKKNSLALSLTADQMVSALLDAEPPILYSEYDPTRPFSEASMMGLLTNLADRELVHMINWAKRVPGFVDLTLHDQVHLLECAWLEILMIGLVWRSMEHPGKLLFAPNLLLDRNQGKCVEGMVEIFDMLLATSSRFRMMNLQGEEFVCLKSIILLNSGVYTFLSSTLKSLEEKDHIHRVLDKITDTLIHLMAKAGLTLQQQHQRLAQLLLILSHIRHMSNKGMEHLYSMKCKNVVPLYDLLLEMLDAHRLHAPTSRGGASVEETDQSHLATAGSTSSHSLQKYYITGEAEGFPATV
Sequence of Thyrotropin-releasing hormone receptor (Homo sapiens) (P34981 whole entry, looked up): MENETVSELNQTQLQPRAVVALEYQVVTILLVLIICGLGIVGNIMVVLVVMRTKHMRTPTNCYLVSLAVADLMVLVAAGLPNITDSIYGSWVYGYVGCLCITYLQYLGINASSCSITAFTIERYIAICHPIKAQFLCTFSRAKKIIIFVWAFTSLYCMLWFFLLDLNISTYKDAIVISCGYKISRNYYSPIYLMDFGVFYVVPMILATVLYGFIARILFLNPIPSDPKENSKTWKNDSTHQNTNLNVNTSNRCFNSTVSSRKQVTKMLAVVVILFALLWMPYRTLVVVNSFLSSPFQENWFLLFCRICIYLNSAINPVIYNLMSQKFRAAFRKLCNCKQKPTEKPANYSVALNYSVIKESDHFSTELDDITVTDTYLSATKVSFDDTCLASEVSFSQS
Sequence of Progesterone receptor (Homo sapiens) (P06401 whole entry, looked up): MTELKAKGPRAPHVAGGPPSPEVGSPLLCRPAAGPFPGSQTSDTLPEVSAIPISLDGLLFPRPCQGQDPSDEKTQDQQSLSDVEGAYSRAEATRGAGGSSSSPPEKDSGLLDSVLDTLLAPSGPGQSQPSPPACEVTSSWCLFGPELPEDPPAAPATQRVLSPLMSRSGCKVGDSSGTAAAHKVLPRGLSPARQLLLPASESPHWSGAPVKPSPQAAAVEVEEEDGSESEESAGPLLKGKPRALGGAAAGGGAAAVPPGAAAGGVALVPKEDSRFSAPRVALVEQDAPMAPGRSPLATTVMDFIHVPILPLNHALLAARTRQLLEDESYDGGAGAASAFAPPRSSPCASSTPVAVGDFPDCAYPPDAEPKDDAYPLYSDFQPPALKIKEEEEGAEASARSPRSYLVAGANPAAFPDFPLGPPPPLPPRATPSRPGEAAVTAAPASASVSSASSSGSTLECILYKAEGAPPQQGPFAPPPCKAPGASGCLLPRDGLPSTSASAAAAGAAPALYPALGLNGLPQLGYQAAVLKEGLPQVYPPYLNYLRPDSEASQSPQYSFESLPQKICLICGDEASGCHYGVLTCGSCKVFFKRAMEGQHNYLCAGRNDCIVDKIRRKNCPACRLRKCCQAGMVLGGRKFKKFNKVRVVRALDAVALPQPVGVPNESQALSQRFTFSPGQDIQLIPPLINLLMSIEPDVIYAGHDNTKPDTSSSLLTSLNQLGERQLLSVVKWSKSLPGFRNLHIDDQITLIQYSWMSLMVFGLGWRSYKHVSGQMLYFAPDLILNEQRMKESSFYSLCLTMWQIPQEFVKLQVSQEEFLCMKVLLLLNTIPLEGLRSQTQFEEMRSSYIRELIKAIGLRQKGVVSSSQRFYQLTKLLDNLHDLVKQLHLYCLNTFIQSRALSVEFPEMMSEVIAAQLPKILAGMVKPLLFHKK

With `CC(C)C(=O)C(C)C`, the Potency entry in [1], in test [2], in [3], in [4], in [5] and in test [6] was “inactive” throughout. Besides, the Potency result in test [7], in [8], in test [10], in test [11], in test [12] and in test [13] was “inactive” each time. Moreover, the Potency result in [15], in test [16] and in [17] was “inactive” each time. The result in [9] and in [14] was inactive.

As for `Cc1c[nH]c(=O)[nH]c1=O`, the Potency result in test [1], in test [2], in test [3], in test [4], in test [5] and in test [6] was “inactive” throughout. Also, the Potency result in test [7], in test [8], in [18], in test [10], in test [11] and in [12] was “inactive” each time. The Potency result in test [13], in [19], in [20], in [15], in [16] and in test [17] was “inactive” each time. In addition, the result in test [9] and in test [14] was inactive.

On to `C/C=C/C(=O)C1=C(C)C=CCC1(C)C`, for which the Potency result in [1], in test [2], in test [3], in test [4], in [5] and in test [6] was “inactive” each time. The Potency entry in test [7], in [8], in [10], in test [11], in test [12] and in test [13] was “inactive” throughout. For the same compound, the Potency entry in test [19], in test [20], in [15], in test [16] and in test [17] was “inactive” throughout. For the same compound, the compound was classed as inactive in test [9] and in test [14].

As for `Cn1c(=O)[nH]c2ncn(C)c2c1=O`, the Potency result in test [1], in test [2], in [3], in test [4], in test [5] and in [6] was “inactive” in each case. The Potency entry in test [7], in test [8], in [18], in test [10], in test [12] and in test [13] was “inactive” each time. In addition, the Potency entry in test [19], in test [20], in test [15], in [16] and in test [17] was “inactive” each time. Besides, the compound was called inactive in test [9] and in [14].

As for `O=C(c1ccccc1)c1ccc(Cl)cc1`, the Potency entry in test [1], in [2], in test [3], in [4], in [5] and in test [6] was “inactive” in each case. Also, the Potency result in test [7], in test [8], in [18], in test [10], in test [11] and in [12] was “inactive” throughout. Also, the Potency entry in test [13], in [19], in [20], in test [15] and in [16] was “inactive” throughout. Moreover, the compound was classed as inactive in [9] and in test [14]. In test [17], the Potency was 61.1 µM (active).

With `CCOc1nc(F)cc2nc(S(=O)(=O)Nc3c(Cl)cccc3C(=O)OC)nn12`, the Potency entry in [1], in [2], in test [3], in test [4], in test [5] and in [6] was “inactive” each time. For the same compound, the Potency result in test [7], in test [8], in test [10], in test [11], in test [12] and in [13] was “inactive” in each case. Moreover, the Potency result in test [19], in [20], in [15], in test [16] and in test [17] was “inactive” each time. Also, the compound was classed as inactive in [9] and in test [14].

With `O=c1cc[nH]cc1`, the Potency result in [1], in [2], in test [3], in test [4], in test [5] and in test [6] was “inactive” throughout. Moreover, the Potency entry in test [7], in test [8], in [18], in test [10], in test [11] and in test [12] was “inactive” throughout. Also, the Potency entry in [13], in [19], in test [20], in [15], in [16] and in [17] was “inactive” in each case. Further, the call in test [9] and in test [14] was inactive.
